In all, about 69,000 compounds went through this assay and about 8,600 (12%) showed an effect of 50% or more. Only a selection was taken, and strong results are over-represented in it overall.
The compounds below were run on Plasmodium berghei (assay: Screen against P. berghei liver stage (PbLuc), transformed with Luciferase, at 10uM). Settings: tested at 10 uM.
Format: functional, HepG2

In order of rising INHIBITION:
1. Cc1nc2n(n1)CC(Nc1nc(C(F)(F)F)nc3ccccc13)CC2 (configuration not stated)  -59.3%
2. Cn1cc(-c2csc(N3CCSCC3)n2)cn1  -42.1%
3. CC(C(=O)NC1CCCCC1)N1CCc2[nH]nc(C(F)(F)F)c2C1 (configuration not stated)  -41.7%
4. COc1ccccc1NC(=O)CCNC(=O)c1ccoc1  -37.8%
5. Cc1cncc(C2CCN(C(=O)c3ccc(-n4cccn4)nc3)CC2)n1  -35.5%
6. Cc1nc2sccn2c1C(=O)N1CCc2c(nc(N)[nH]c2=O)C1  -31.6%
7. CC(=O)N(Cc1noc(C)n1)C1CCN(Cc2c(C)noc2C)C1 (configuration not stated)  -27.8%
8. CCC(Nc1nc(C(F)(F)F)nc2ccccc12)C(=O)O (configuration not stated)  -21.3%
9. CC(C)OCc1noc(C2CC=CC2)n1  -20%
10. COc1ccc(OC)c(CCNc2ncc(S(N)(=O)=O)s2)c1  -19.9%
11. Cc1noc(C)c1CN1CCn2cc(CN3CCCC3)nc2C1  -15.2%
12. CCc1nnc2n1CCN(C(=O)C(C)Oc1cccc(C#N)c1)C2 (configuration not stated)  -15%
13. Cc1cnc(CN2CCCC2c2cnn(C)c2)cn1 (configuration not stated)  -11.4%
14. Cc1ccccc1N(CC(=O)NCCc1nnc2n1CCC2)S(C)(=O)=O  -9.51%
15. CN1CCN(c2nc(-c3cnn(C)c3)cs2)CC1  -1.45%
16. CCc1nc(C2CCCN2C(=O)CCc2c(C)noc2Cl)no1 (configuration not stated)  1.78%
17. Cc1cnn(CC2CCCCN2CCCS(C)(=O)=O)c1 (configuration not stated)  5.03%
18. COc1ccc(CNc2cc(-c3nc(C)no3)ccn2)c(OC)c1  6.61%
19. CCc1cnc(N)nc1NCCCN1CCCCC1CO (configuration not stated)  6.94%
20. O=C(O)CN(Cc1ccsc1)CC1CCCO1 (configuration not stated)  8.7%
21. O=C(c1cn(CC(=O)N2CCc3[nH]cnc3C2)c2ccccc12)C1CC1  12.6%
22. CN1CCc2nc(C3CCCCN3Cc3ccccc3Cl)ncc2C1 (configuration not stated)  13.5%
23. Cc1ccc(CNc2ccc(N3CCC(CO)CC3)cn2)o1  14.1%
24. CCc1cnc(N)nc1NCCCn1nc(C)nc1C  14.6%
25. COCC(=O)N1CCN(CCn2cccn2)c2nc(C)ccc2C1  21.4%
26. CS(=O)(=O)N1CC2(CCN(CC3CC3)C2)Cc2ccccc21 (configuration not stated)  21.7%
27. CC(C)C(Nc1nc(C(F)(F)F)nc2ccccc12)C(=O)O (configuration not stated)  22.3%
28. Cc1nc2ncccn2c1C(=O)N1CCc2[nH]cnc2C1  22.5%
29. O=C(c1ccc(-n2cccn2)nc1)N1CCC(c2ccn[nH]2)C1 (configuration not stated)  23%
30. CN1CCCCC1c1ncc2c(n1)CCN(Cc1ccc(F)cc1)C2 (configuration not stated)  24.4%
31. CS(=O)(=O)N1CC2(CCCN(C3COC3)C2)Cc2ccccc21 (configuration not stated)  28.4%
32. CCCc1nnc(N2CCN(c3cccc(C)c3C)CC2)o1  30.1%
33. Cc1noc(C)c1-c1ccc(C2CCCN2CCC(N)=O)nc1 (configuration not stated)  30.4%
34. CCc1cnc(N)nc1NCCn1cc(Cl)cn1  30.4%
35. CO[C@H]1CN(Cc2cccc(C#N)c2)[C@@H]2COC[C@H]12  34.1%
36. CC(C)N1CCC(Cc2cncc(-c3cc(F)ccc3C(=O)O)n2)C1 (configuration not stated)  35.2%
37. CS(=O)(=O)N1CC2(CCN(C3CCCCC3)C2)Cc2ccccc21 (configuration not stated)  40.8%
38. CC(=O)Nc1cccc(C(=O)N2CCc3c(nc(N(C)C)[nH]c3=O)C2)c1  41.5%
39. O=C(Nc1ccc(F)cc1-c1nc(C2CC2)no1)N1CC[C@@H](O)C1  42.1%
40. COc1ccc(CN2CCc3nc(C4CCCCN4C)ncc3C2)cc1 (configuration not stated)  42.6%
41. Clc1ccccc1CN1CCc2nc(C3CCCCN3)ncc2C1 (configuration not stated)  43.2%
42. CCc1cnc(N)nc1NCc1ccc(OC)c(OC)c1  44%
43. CC1CN(C)CCN1C(=O)Nc1nc(-c2cccn2C)cs1 (configuration not stated)  47%
44. CS(=O)(=O)N1CC2(CCN(CC3CCCCC3)C2)Cc2ccccc21 (configuration not stated)  48.2%
45. O=C(c1ccc(-n2cccn2)nc1)N1CCC(c2ccc(O)cc2)CC1  50.1%
46. CN1CCCCC1c1ncc2c(n1)CCN(Cc1ccccc1Cl)C2 (configuration not stated)  51.7%
47. Cc1nc2sccn2c1C(=O)N1CCc2c(nc(N(C)C)[nH]c2=O)C1  51.8%
48. CS(=O)(=O)N1CC2(CCCN(CC3CC3)C2)Cc2ccccc21 (configuration not stated)  54.9%
49. CS(=O)(=O)N1CC2(CCN(C3COC3)C2)Cc2ccccc21 (configuration not stated)  55.7%
50. CCc1cnc(N)nc1NCCc1ccc(OC)cc1OC  58.05%
51. CN1CCCCC1c1ncc2c(n1)CCN(Cc1ccc(Cl)c(F)c1)C2 (configuration not stated)  58.1%
52. Cc1nc2sccn2c1C(=O)N1CCc2[nH]cnc2C1  58.3%
53. CCc1cnc(N)nc1NCCCn1cc(Cl)cn1  64.1%
54. CCc1cnc(N)nc1NCc1ccc(OC)cc1OC  73.8%
55. Cn1cc(-c2csc(N3CCCCCC3)n2)cn1  79.8%
56. FC(F)(F)c1nc(NC2CCCCC2)c2ccccc2n1  88.4%
57. FC(F)(F)c1nc(NC2CCCC2)c2ccccc2n1  88.4%

Reference: ChEMBL document CHEMBL4513216, “Probing the Open Global Health Chemical Diversity Library for Multistage-Active Starting Points for Next-Generation Antimalarials” (ACS Infect Dis, 2020)
